{
  "source": "PubChem BioAssay AID463173",
  "about": "(ICCB-Longwood Screening Facility, Harvard Medical School, 2010)",
  "note": "Out of some 52,000 compounds screened, about 1,700 (3.3%) were called active. Shown is part of a subset that was picked to be rich in actives. Unmarked numbers belong to inactive results. No stated cut-off is given here; in the data, active means survival mostly below about 52% (no sharp cut-off); inactive means mostly above about 56%.",
  "data": [
    {"tested_on": "Wild type", "test": "S. aureus survival, RN4220 and DeltatarO strains – OD600, teichoic acid synthesis inhibitors, primary screen (AID 463173)", "conditions": "S. aureus RN4220 wild type/DeltatarO growth, OD600, 18 h, hits give low values, screened at 18.75 µg/mL (by protocol)", "values": [
      {"compound": "Cc1ccc(-c2nc3ncccc3o2)cc1NC(=O)c1ccc(-c2ccc(Cl)cc2)o1", "survival": "73%"},
      {"compound": "CCOc1ccccc1Nc1ncnc2c1cnn2-c1ccc(C)cc1", "survival": "76%"},
      {"compound": "CCOc1ccc(-c2cnc(NCc3ccc(C(F)(F)F)cc3)n2C)cc1", "survival": "-12% (active)"},
      {"compound": "Cc1cc(=O)[nH]c2nnc(SCc3c(F)cccc3Cl)n12", "survival": "140%"},
      {"compound": "O=C(CSc1nc(-c2ccco2)nc2cc(=O)[nH]n12)Nc1ccc(F)cc1", "survival": "65%"},
      {"compound": "COC(=O)c1scc(-c2ccccc2)c1S(=O)(=O)Nc1cccc(C)c1C", "survival": "100%"},
      {"compound": "CCOC(=O)c1cnc(N2CCN(c3ccc(C)cc3C)CC2)c2ccccc12", "survival": "112%"},
      {"compound": "Clc1ccccc1C(c1nnnn1Cc1ccco1)N1CCN(Cc2ccco2)CC1", "note": "(stereo not drawn)", "survival": "111%"},
      {"compound": "COC(=O)c1scc(-c2ccc(C)cc2)c1S(=O)(=O)N1CCN(c2cccc(OC)c2)CC1", "survival": "53%"},
      {"compound": "CCc1ccc(N2C(=O)CSC23C(=O)N(Cc2ccc(C)cc2)c2ccccc23)cc1", "note": "(stereo not drawn)", "survival": "66%"},
      {"compound": "Cc1cc(C(F)F)n2nc(C(=O)Nc3ccc(F)c(Cl)c3)nc2n1", "survival": "83%"},
      {"compound": "CCC(Cn1nnc2ccccc2c1=O)NC(=O)Nc1ccccc1OC", "note": "(stereo not drawn)", "survival": "93%"},
      {"compound": "Cc1cc(OCCn2c(CCNC(=O)C3CCCCC3)nc3ccccc32)ccc1Cl", "survival": "67%"},
      {"compound": "O=C(Cn1c2ncccc2c(=O)n1-c1ccccc1)NCc1ccccc1", "survival": "80%"},
      {"compound": "O=C(COc1ccccc1)NCc1ccc2c(c1)CCN2C(=O)c1ccc(Cl)cc1", "survival": "82%"},
      {"compound": "COc1ccc(C(=O)NCC(c2cccs2)S(=O)(=O)c2ccc(C)cc2)cc1", "note": "(stereo not drawn)", "survival": "143%"},
      {"compound": "CCn1c(SC)nnc1C1CCCN(C(=O)c2ccccc2-c2ccccc2)C1", "note": "(stereo not drawn)", "survival": "120%"},
      {"compound": "COc1ccc(C2CC(=O)c3cc(-c4nc(-c5cccc([N+](=O)[O-])c5)cs4)c(=O)n(-c4cc(C)cc(C)c4)c3C2)cc1", "note": "(stereo not drawn)", "survival": "80%"},
      {"compound": "CCN(CC)CCCNC(=O)c1ccc2c(c1)sc1nc(-c3ccc(C)cc3)cn12", "survival": "8% (active)"},
      {"compound": "COc1ccc(Cl)cc1NC(=O)CSc1nc2ccccc2nc1N1CCCCC1", "survival": "-9% (active)"},
      {"compound": "CCOc1ccc(-c2nc(CSCC(=O)N3CCN(c4ccc(F)cc4)CC3)c(C)o2)cc1", "survival": "113%"},
      {"compound": "Cc1cccc(Cn2cccc2CNS(=O)(=O)c2ccc(Br)cc2)c1", "survival": "64%"},
      {"compound": "CCn1cc(/C=C(\\NC(=O)c2ccccc2Cl)C(=O)NCCCn2ccnc2)c2ccccc21", "survival": "121%"},
      {"compound": "Cc1ccc(C)c(Cn2c(=O)cc(C)c3c(C)nn(C)c32)c1", "survival": "63%"},
      {"compound": "Cc1ccc(NC(=O)CN2C(=O)C(C)(C)c3ccccc32)cc1", "survival": "77%"},
      {"compound": "COc1ccc(-n2cc(-c3ccccc3)nc2SCC(=O)Nc2ccccc2)cc1Cl", "survival": "71%"},
      {"compound": "CCc1ccc(NC(=O)c2ccc(CN3CC(=O)N4CCCCC4C3=O)cc2)cc1", "note": "(stereo not drawn)", "survival": "87%"},
      {"compound": "CN(C)c1ccc(NC(=O)CSC2=Nc3ccccc3C3=NC(CC(=O)NCc4ccc5c(c4)OCO5)C(=O)N23)cc1", "note": "(stereo not drawn)", "survival": "124%"},
      {"compound": "O=C(Nc1sc2c(c1C(=O)N1CCCCC1)CCCC2)c1ccccc1Cl", "survival": "75%"},
      {"compound": "CCCCCc1ccc(-c2ccc(Br)cc2)nc1", "survival": "-3% (active)"},
      {"compound": "CCOC(=O)CN(Cc1ccccc1)C(C(=O)NC1CCCCC1)c1ccc(OC)cc1", "note": "(stereo not drawn)", "survival": "20%"},
      {"compound": "CC(=O)c1ccc(Nc2nc3ccccc3nc2-n2nc(C)cc2C)cc1", "survival": "54%"},
      {"compound": "COc1ccc(NCc2nc3ccccc3n2CCOc2ccccc2C)cc1", "survival": "4% (active)"},
      {"compound": "O=C(Cn1ncn2c(cc3sccc32)c1=O)NCCc1ccccc1", "survival": "85%"},
      {"compound": "O=C(Nc1cc(-c2ccc(F)c(F)c2)no1)c1ccccc1F", "survival": "92%"},
      {"compound": "Cc1cccc(-n2nc(C)c(C(=O)N3CCN(c4ccccc4)CC3)c2-n2cccc2)c1", "survival": "53%"},
      {"compound": "CC(C)Cn1c(=O)c2sccc2n2c(CCCC(=O)NCC(C)c3ccccc3)nnc12", "note": "(stereo not drawn)", "survival": "96%"},
      {"compound": "Cc1ccc(CNC(=O)C(=O)NCC(c2ccco2)S(=O)(=O)c2cccs2)cc1", "note": "(stereo not drawn)", "survival": "75%"},
      {"compound": "CCC(Sc1ncnc2sc3c(c12)CCCC3)C(=O)OCC(C)C", "note": "(stereo not drawn)", "survival": "-3% (active)"},
      {"compound": "Cc1ccc(CSc2nc3ccsc3c(=O)n2CCC(C)C)cc1", "survival": "-6% (active)"},
      {"compound": "CCc1ccccc1N(CC)C(=O)c1c(C)oc2ncnc(N3CCOCC3)c12", "survival": "70%"},
      {"compound": "COc1ccc(C2=C(Nc3ccc(C)c(C)c3)c3ccccc3C2=O)cc1", "survival": "90%"},
      {"compound": "CCOc1ccccc1NC(=O)CN1C(=O)C2(SCC(=O)N2c2cccc(F)c2)c2ccccc21", "note": "(stereo not drawn)", "survival": "97%"},
      {"compound": "O=C(Nc1ccc(OC(F)(F)F)cc1)c1noc2c1CCCC2", "survival": "86%"},
      {"compound": "Cc1cccc(-c2nc3c4ccccc4nc(NCc4ccc(Cl)cc4)n3n2)c1", "survival": "47%"},
      {"compound": "Cc1ccc2nc(Cl)c3cc(C(=O)N4CCCC(C)C4)sc3c2c1", "note": "(stereo not drawn)", "survival": "-2% (active)"},
      {"compound": "CCOC(=O)c1c(NC(C)=O)sc2c1CCC2", "survival": "104%"},
      {"compound": "COc1cc2c(cc1NC(=O)COc1cc(C)cc(C)c1)oc1ccccc12", "survival": "75%"},
      {"compound": "COc1ccc(C2=C(Nc3ccc(C)cc3C)c3ccccc3C2=O)cc1", "survival": "76%"},
      {"compound": "COc1ccc(-n2ncc3c(NC(C)(C)CO)ncnc32)cc1", "survival": "59%"},
      {"compound": "Cc1cc(OCC(O)CN2CCN(c3cccc(Cl)c3)CC2)ccc1Cl", "note": "(stereo not drawn)", "survival": "0% (active)"},
      {"compound": "CCc1ccc(-c2cn3c(n2)SCC3)cc1", "survival": "111%"},
      {"compound": "Cc1ccc(Cl)cc1N1CCN(C(=O)c2ccc(NC(=O)c3nsc4ccccc34)cc2)CC1", "survival": "1% (active)"},
      {"compound": "COC(=O)c1cc2oc(C)cc2n1Cc1cccc(Cl)c1", "survival": "-2% (active)"},
      {"compound": "Cc1nn2c(-c3cccc(NC(=O)c4ccc(Cl)cc4)c3)nnc2c2ccccc12", "survival": "113%"},
      {"compound": "Clc1cccc(CSc2nc(NCCc3ccccc3)c3ccccc3n2)c1", "survival": "66%"},
      {"compound": "Cc1ccc(NS(=O)(=O)c2ccc3[nH]c4c(c3c2)CCCCCC4)cc1Cl", "survival": "71%"},
      {"compound": "COc1ccc(OC)c(C2N=C(N)Nc3nc4ccccc4n32)c1", "note": "(stereo not drawn)", "survival": "72%"},
      {"compound": "CCOC(=O)c1cnc2c(C)c(C)ccc2c1NCCCCCO", "survival": "110%"},
      {"compound": "CCCN(CCC)CCNC(=O)c1cc2c(-c3ccccc3F)nn(C)c2s1", "survival": "97%"},
      {"compound": "COc1cccc(-n2c(=O)c3cc(OC)c(OC)cc3n(CC(=O)Nc3ccc(F)cc3)c2=O)c1", "survival": "73%"},
      {"compound": "Cc1cc(C)cc(NS(=O)(=O)c2ccc3c(c2)NC(=O)C(C)S3)c1", "note": "(stereo not drawn)", "survival": "12% (active)"},
      {"compound": "COc1cc(CNCCSc2nnnn2C)ccc1OCc1ccccc1C", "survival": "68%"},
      {"compound": "CCOc1ccc(NC(=O)CCCn2c(C)c3cnn(-c4ccccc4)c(=O)c3c2C)cc1", "survival": "89%"},
      {"compound": "C/C(=N\\Nc1nc2sc3c(c2c2ncnn12)CC(C)(C)OC3)C(=O)O", "survival": "102%"},
      {"compound": "CCOc1ccc(NC(=O)c2oc3ccccc3c2NC(=O)C2CCCCC2)cc1", "survival": "84%"},
      {"compound": "COc1ccccc1Nc1sc(C(=O)c2ccc3c(c2)OCO3)c(N)c1S(=O)(=O)c1ccccc1", "survival": "83%"},
      {"compound": "COc1ccc(-n2c(SCC(=O)Nc3ccc4c(c3)OCO4)nc3c([nH]c4ccccc43)c2=O)cc1", "survival": "81%"},
      {"compound": "Nc1n[nH]c(CCc2ccccc2)n1", "survival": "121%"},
      {"compound": "Cc1cccc(-c2nc(CN3CCCC(C(=O)NCc4ccc(Cl)cc4)C3)c(C)o2)c1", "note": "(stereo not drawn)", "survival": "2% (active)"},
      {"compound": "CC1=NN(C(C#N)c2ccccc2)C(C)(C)C1", "note": "(stereo not drawn)", "survival": "113%"},
      {"compound": "COc1ccc(CNc2nc(-c3ccco3)nn2C(=O)c2ccccc2Cl)cc1", "survival": "95%"},
      {"compound": "Cc1cccc(-c2nc3c4ccccc4nc(NCCc4ccccc4)n3n2)c1", "survival": "3% (active)"},
      {"compound": "Cc1c(C(=O)Nc2cccc(-c3nc4ccccc4s3)c2)oc2ccccc12", "survival": "98%"},
      {"compound": "COc1ccccc1-c1c(C)nn2c(-c3ccccc3)cc(-c3ccccc3)nc12", "survival": "77%"},
      {"compound": "CCCn1c2ccccc2c2cnn(CC(=O)N3CCC(C(=O)OCC)CC3)c(=O)c21", "survival": "87%"},
      {"compound": "COc1ccc(OC)c2sc(N3CCN(C(=O)C(C)(C)C)CC3)nc12", "survival": "69%"},
      {"compound": "CCOc1ccc(CC(=O)NCCc2sc3nc(-c4ccc(F)cc4)nn3c2C)cc1", "survival": "71%"},
      {"compound": "COc1ccc(-c2cn3c(n2)sc2cc(C(=O)NCCCN4CCCCC4)ccc23)cc1", "survival": "81%"},
      {"compound": "CCN(C(=O)CSc1nc(-c2ccc(C(C)C)cc2)no1)c1cccc(C)c1", "survival": "72%"},
      {"compound": "Cc1ccc(NS(=O)(=O)c2ccc3nc(-c4ccccc4)[nH]c3c2)cc1Cl", "survival": "1% (active)"},
      {"compound": "O=C(Nc1ccccc1C(=O)OCc1cc(=O)n2c3c(sc2n1)CCCC3)c1ccc(Cl)cc1", "survival": "-3% (active)"},
      {"compound": "CCc1ccc(C(=O)CC2(O)C(=O)N(C(C)C)c3ccccc32)cc1", "note": "(stereo not drawn)", "survival": "111%"},
      {"compound": "Cc1ccc2nc(N3CCN(c4cccc(Cl)c4)CC3)c3nnnn3c2c1", "survival": "72%"},
      {"compound": "CCOC(=O)c1noc2ncn(CC(=O)Nc3ccc(C)c(F)c3)c(=O)c12", "survival": "72%"},
      {"compound": "O=C(CSc1nc(-c2ccc(F)cc2)cc(C(F)(F)F)n1)NCCc1ccccc1", "survival": "89%"},
      {"compound": "Cc1cccc(N2CCN(C(=O)c3cn(CC(C)C)c(=O)c4c3c3ccccc3n4C)CC2)c1C", "survival": "89%"},
      {"compound": "COc1cc(C2Nc3ccccc3-c3cc(C)nn32)ccc1O", "note": "(stereo not drawn)", "survival": "139%"}
    ]}
  ]
}
